Compounds without any hit were thinned out: in the full panel of roughly 83,000, 20% have a hit.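 Plates (96-well) were seeded with cells, treated with compound at one concentration, and incubated for 48 hours before percent growth was determined.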 The source made the active and inactive calls.
Tested on: HOP-92 NSCLC
Assay: NCI-60 one-dose screen, 48 h (100 = growth as untreated, 0 = no growth, -100 = all killed)
Details: 10 µM unless noted
Description: Growth inhibition of the HOP-92 human Non-Small Cell Lung tumor cell line is measured as a screen for anti-cancer activity. Cells are grown in 96 well plates and exposed to the test compound for 48 hours. Compounds are tested at a single concentration, which is 10^-5 M for most compounds. The reported endpoint is percent growth (GI% or GIPRCNT), where numbers from 0 - 100% represent growth inhibition, and numbers from -100% - 0 represent cell death. For example, a value of 40 represents 60% growth inhibition. A value of 0 means no net growth occurred over the course of the experiment. A value of -40 indicates 40% of cells at the beginning of the experiment died by the end of the experiment. A value of -100 means all cells are dead at the end of the experiment.
NCI-60 Human Tumor Cell Lines Screen was performed using the standard one-dose NCI protocol, which is described in more detail at https://dtp.cancer.gov/discovery_development/nci-60/default.htm.
Compounds with GIPRCNT values below 10 were considered active. Activity score was based on GIPRCNT using the following formula: […]
Score is 0 for GIPRCNT values of 100 or above, 50 for GIPRCNT values of 0, and 100 for GIPRCNT values of -100.

SMILES	growth
CC1(C)S[C@@H]2[C@H](NC(=O)[C@H](C(=O)O)c3cccs3)C(=O)N2[C@H]1C(=O)O	122% (inactive)
O=C(NCc1ccccc1)C(Cl)Cl	95.1% (inactive)
CCn1cc(-c2cc(-c3ccc(Cl)cc3)nc(N)n2)c(-c2ccc(Br)cc2)n1	74.2% (inactive)
CCOc1cccc2c(NC(C)CCCN(CC)CC)c(C)cnc12 (stereo not given)	97% (inactive)
CN(C)c1ccc(N=Nc2ccc3ccccc3c2)cc1	82.1% (inactive)
COc1cc2c(c(OC)c1OC)-c1cc(I)c(O)cc1[C@@H](NC(C)=O)CC2	62.1% (inactive)
COc1ccc(-c2ccc(NNC(=O)c3ccc(F)cc3)nn2)cc1OC	8.49% (active)
C[n+]1c(-c2ccccc2)c2cc(N)ccc2c2ccccc21	54.5% (inactive)
N#C/C(C(=O)c1ccccc1)=C1/C(=O)Nc2ccc(Br)cc21	109% (inactive)
O=c1[nH]cnc2c1ccn2C1OC(CO)C(O)C1O (stereo not given)	8.49% (active)
C[C@H]1[C@H](C)CC[C@]2(C(=O)N3CCN(C)CC3)CC[C@]3(C)C(=CC[C@@H]4[C@@]5(C)C/C(=C/c6ccco6)C(=O)C(C)(C)[C@@H]5CC[C@]43C)[C@H]12	56.9% [100 µM] (inactive)
N#CC1C(=O)NC(c2ccccc2[N+](=O)[O-])c2sc3c(F)cccc3c21 (stereo not given)	82.7% (inactive)
CCN(CC)CCCOc1ccc2c(c1)O/C(=C\c1cccc(OC)c1)C2=O	84.3% (inactive)
Cc1ccc2c(n1)C(=O)C(Cl)=C(Nc1ccc(N3CCN(C)CC3)cc1)C2=O	-86.3% (active)
COc1ccc(-c2cc(-c3ccc(OC)c(OC)c3)nc(SCCCCCC(=O)NO)n2)cc1	27.6% (inactive)
CCN=Cc1c(O)c(O)c(C(C)C)c2cc(C)c(-c3c(C)cc4c(C(C)C)c(O)c(O)c(C=NCC)c4c3O)c(O)c12	16.3% (inactive)
COC(=O)[C@]12CCC(C)(C)C[C@H]1C1=CC[C@@H]3[C@@]4(C)C/C(=C/c5cccnc5)C(=O)C(C)(C)[C@@H]4CC[C@@]3(C)[C@]1(C)CC2	-61.5% [100 µM] (active)
CCOC(=O)COc1c(C)cc(SSc2cc(C)c(OCC(=O)OCC)c(C)c2)cc1C	76.8% (inactive)
Nc1ccc(Cl)c([N+](=O)[O-])c1	94% (inactive)
CC(C)C1=NOC(=O)C1=Cc1cn(-c2cccnc2)nc1-c1ccccc1	92.6% (inactive)

SMILES	growth
COc1cc(C)cc2oc3oc(=O)c(-c4nc5ccccc5s4)cc3c(=O)c12	76.1% (inactive)
COc1ccc2c(c1)c(-c1noc(-c3cn(C)c4ncc(F)cc34)n1)cn2C	69.9% (inactive)
CC[C@]1(O)CC2CN(CCc3c([nH]c4ccccc34)[C@@](C(=O)OC)(c3cc4c(cc3OC)N(C=O)[C@H]3[C@@](O)(C(=O)OC)[C@H](OC(C)=O)[C@]5(CC)C=CCN6CC[C@]43[C@@H]65)C2)C1 (stereo not given in full)	25.4% (inactive)
Cc1nn(-c2ccccc2)c(N2CCOCC2)c1-c1nc2ccc([N+](=O)[O-])cc2[nH]1	117% (inactive)
CC1Cc2c(ncnc2-n2cnc3ccccc32)N(C)c2ccccc21 (stereo not given)	36.3% (inactive)
CCCCCn1sc(=O)n(Cc2ccc(CNC(=O)OCc3ccc4cccc(O)c4n3)cc2)c1=O	-52.5% (active)
COc1ccc(C(C(=O)O)c2ccc(OC)cc2)cc1	106% (inactive)
NC1=NC(=O)NC1(c1ccccc1)c1ccccc1	85.3% (inactive)
C=C(C)[C@@H]1CC[C@]2(C(=O)NCCNCCNCCN)CC[C@]3(C)[C@H](CC[C@@H]4[C@@]5(C)CCC(=O)C(C)(C)[C@@H]5CC[C@]43C)[C@@H]12	-65.2% [100 µM] (active)
c1cc2ccc3cc2cc1CNCCN1CCNCc2ccc4ccc(cc4c2)CNCCN(CCNC3)CCNCc2ccc3ccc(cc3c2)CNCC1	-17.9% (active)
CC1=CC[C@@H]2C(C)(C)C(=O)CC[C@@]2(C)[C@@H]1COc1ccc2ccc(=O)oc2c1	73.9% (inactive)
CCOC(=O)CC(c1ccccc1)C(C#N)c1ccccc1 (stereo not given)	90.9% (inactive)
Cc1ccc(NC(=S)/N=c2/n(-c3ccccc3)nc3n2CCN3C2=NCCN2)cc1	75.3% (inactive)
OC(c1ccc(Cl)cc1)(c1ccc(Cl)cc1)C(O)(c1ccc(Cl)cc1)c1ccc(Cl)cc1	24.7% (inactive)
CCOC(=O)c1cnc2ccc(Br)cc2c1Nc1cccc(S(N)(=O)=O)c1	91.1% (inactive)
C[C@]12CCc3nc(Nc4ccccc4)sc3C1=CC[C@@H]1[C@@H]2CC[C@]2(C)/C(=N/NC(N)=S)CC[C@@H]12	85.4% (inactive)
O=c1cc(-c2ccccc2)oc2cc(OCc3cn(Cc4ccc(F)cc4)nn3)cc(O)c12	-3.35% [100 µM] (active)
COc1ccc(OC)c([N+](=O)[O-])c1C(=O)CNC(C)=O	89.9% (inactive)
O=[N+]([O-])c1cc([N+](=O)[O-])c(C(F)(F)F)cc1NN=C(c1ccc(O)cc1)c1ccc(O)cc1	108% (inactive)
Cc1ccc(N)c(O)c1	68.1% (inactive)

Source: PubChem BioAssay (NCI)
